Source: PubChem BioAssay (National Center for Advancing Translational Sciences (NCATS))
Shown is part of a subset that was picked to be rich in hits.
KDM5B inh: Primary screen for KDM5B Histone Demethylases FDH-coupled qHTS | KDM5B demethylase, FDH-coupled NADH fluorescence (FDH is formaldehyde dehydrogenase) | Lysine-specific demethylase 5B (Homo sapiens), Q9UGL1 | Potency, µM (highest dose often 57.7 µM), actives largely listed as inhibitors | hit rate 2.6% among 220,000; active means well fitted inhibition curve with a large enough effect; further: 0% is about no effect; nearly all actives have a fitted effect of over 70% in size
Target sequence (Q9UGL1 whole entry, looked up): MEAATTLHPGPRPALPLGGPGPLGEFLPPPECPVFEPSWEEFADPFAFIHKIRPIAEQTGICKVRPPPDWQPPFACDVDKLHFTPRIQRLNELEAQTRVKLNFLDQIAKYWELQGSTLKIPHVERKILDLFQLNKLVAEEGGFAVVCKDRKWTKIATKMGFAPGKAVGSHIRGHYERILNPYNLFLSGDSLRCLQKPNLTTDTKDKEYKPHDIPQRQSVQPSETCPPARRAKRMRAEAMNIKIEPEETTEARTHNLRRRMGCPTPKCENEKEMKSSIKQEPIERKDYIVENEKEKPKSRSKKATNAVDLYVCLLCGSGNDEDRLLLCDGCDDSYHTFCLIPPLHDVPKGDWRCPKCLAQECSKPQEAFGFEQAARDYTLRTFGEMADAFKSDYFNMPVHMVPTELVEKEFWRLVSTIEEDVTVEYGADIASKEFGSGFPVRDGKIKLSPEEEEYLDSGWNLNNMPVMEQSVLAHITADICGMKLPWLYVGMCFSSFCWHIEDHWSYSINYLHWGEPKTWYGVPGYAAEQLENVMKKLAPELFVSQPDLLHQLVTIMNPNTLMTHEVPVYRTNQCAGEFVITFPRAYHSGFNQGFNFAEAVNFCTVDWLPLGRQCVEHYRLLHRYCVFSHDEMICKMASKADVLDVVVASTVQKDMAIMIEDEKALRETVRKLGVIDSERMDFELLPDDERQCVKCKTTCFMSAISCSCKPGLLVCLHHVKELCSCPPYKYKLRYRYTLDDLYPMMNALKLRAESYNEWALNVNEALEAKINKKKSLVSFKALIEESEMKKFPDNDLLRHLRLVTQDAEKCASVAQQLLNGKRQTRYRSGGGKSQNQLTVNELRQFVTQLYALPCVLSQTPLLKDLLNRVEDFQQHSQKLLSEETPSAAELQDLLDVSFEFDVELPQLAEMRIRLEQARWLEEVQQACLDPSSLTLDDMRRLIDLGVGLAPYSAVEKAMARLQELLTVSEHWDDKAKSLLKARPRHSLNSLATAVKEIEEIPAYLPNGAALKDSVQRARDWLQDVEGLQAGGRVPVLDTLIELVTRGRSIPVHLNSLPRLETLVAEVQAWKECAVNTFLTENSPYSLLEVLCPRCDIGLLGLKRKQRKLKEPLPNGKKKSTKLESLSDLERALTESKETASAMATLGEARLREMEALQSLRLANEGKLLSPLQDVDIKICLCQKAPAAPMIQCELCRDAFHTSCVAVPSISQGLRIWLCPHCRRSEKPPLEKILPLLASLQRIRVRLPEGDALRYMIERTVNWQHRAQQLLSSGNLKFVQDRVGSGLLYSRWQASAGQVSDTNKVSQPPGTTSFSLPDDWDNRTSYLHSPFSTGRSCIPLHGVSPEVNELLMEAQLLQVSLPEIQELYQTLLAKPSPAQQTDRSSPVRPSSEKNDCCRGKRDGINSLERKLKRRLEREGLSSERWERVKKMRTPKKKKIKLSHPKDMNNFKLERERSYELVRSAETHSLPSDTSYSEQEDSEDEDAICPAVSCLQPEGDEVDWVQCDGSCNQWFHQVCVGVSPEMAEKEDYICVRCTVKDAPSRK
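Here, H3K4me3 peptide (12.5 µM in substrate mix) is demethylated by KDM5BΔAP, 200 nM final, after 10 min compound exposure. Formaldehyde product is coupled through FDH (0.25 U/mL in mix) to NADH fluorescence; 30-min ΔRFU feeds dose-response curves.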
Numbers without * were called inactive; i = inactive. Potency means the concentration at half of the fitted maximal effect.

SMILES	KDM5B inh
O=C(CCc1c[nH]c2ccccc12)N1[C@H]2CC[C@@H]1c1cnc(-c3ccc(F)cc3)nc1C2	i
COc1cc2c(cc1Oc1ccccc1)NC(=O)C21CCN(Cc2cccc(O)c2)CC1	i
COc1cc(CN2CCN(C(=O)COc3ccccc3)CC2)cc(OC)c1O	i
COc1ccccc1-c1cc([C@H]2CN3CC[C@H]2C[C@@H]3COC(=O)Nc2ccccc2)n(C)n1	i
Cc1nc(-c2ccccc2Br)cc([C@H]2CN3CC[C@H]2C[C@@H]3CNS(=O)(=O)c2cccs2)n1	i
CCOc1cc(CNCCc2c[nH]c3ccc(OC)cc23)ccc1O	i
Cc1ccccc1-c1cnc2[nH]cc(CC(=O)N3CCN(C)CC3)c2c1	32µM*
CN1C(=O)CO[C@H]2CN(Cc3ncc[nH]3)C[C@H]21	35µM*
CN1CCC(N2C[C@@H]3C[C@H](C2)c2c(NC(=O)c4ccccn4)ccc(=O)n2C3)CC1	i
Cc1ccc(OCC(=O)N2CCN(Cc3ccc(=O)n(C)c3)CC2)cc1	i
CCOc1ccccc1CNCCc1c[nH]c2ccccc12	i
FC(F)(F)CN1C2CCC1CN(c1cnc3ccccc3c1)C2	100µM*
COc1ccc(C(=O)NC[C@H]2C[C@@H]3CCN2C[C@@H]3c2cc(C3CCCCC3)nn2C)cc1	i
COc1ccc(OC)c(-c2cnc3[nH]cc(CC(=O)N4CCN(C)CC4)c3c2)c1	i
Cn1cc(CN2CCOC[C@H](O)C2)c2ccccc21	i
C#C[C@H]1CN2CC[C@H]1C[C@@H]2CNC(=O)c1ccc2c(c1)OCO2	i
Cc1ccc2[nH]cc(CCN)c2c1	i
CC(=O)N1C2CCC1CN(C(C)C)C2	i
CC(C)CCN1C[C@@H]2C(=O)N(C)C(=O)[C@@H]2C1	i
CC(OC(=O)c1cn(C)c2ccccc12)C(=O)Nc1ccc(C(N)=O)cc1 (centres undefined)	i
CN1CCN(c2ccc(NC=C(C#N)C#N)cc2)CC1	i
Cn1nc(C2CCCCC2)cc1[C@H]1CN2CC[C@H]1C[C@@H]2CNC(=O)COc1ccccc1	i
CCCNC(=O)OC[C@H]1C[C@@H]2CCN1C[C@@H]2c1cc(-c2ccc(F)cc2)nc(C)n1	i
Cc1ccccc1-c1ccc2n(c1=O)C[C@H]1C[C@@H]2CN(C(=O)NC(C)C)C1	35µM*
O=C(CN1CCCC1=O)NCc1ccc(F)c(Cl)c1	i
SMILES	KDM5B inh
COc1ccc(S(=O)(=O)NC[C@H]2C[C@@H]3CCN2C[C@@H]3CN2CCc3ccccc32)cc1	i
COc1ccc([N+](=O)[O-])cc1	i
COc1cc2c(cc1OCc1ccccc1)NC(=O)C21CCN(Cc2c(C)noc2C)CC1	i
Cn1nc(-c2ccccc2)cc1[C@H]1CN2CC[C@H]1C[C@@H]2CNC(=O)Nc1ccccc1	i
CSc1cccc(NC(=O)NC[C@H]2C[C@@H]3CCN2C[C@@H]3CN(C)c2ccccc2)c1	i
COc1cc2c(cc1Oc1ccccc1)NC(=O)C21CCN(C(=O)c2cccc(O)c2)CC1	i
Cc1ccc(C(=O)N2[C@H]3CC[C@@H]2c2cnc(-c4ccc(F)cc4)nc2C3)cn1	i
O=C(NCc1ccc(F)cc1)[C@H]1CN2CCC1C[C@@H]2Cn1cc(COc2ccccc2)nn1 (some centres undefined)	i
O=C1CO[C@H]2CN(Cc3cccnc3)C[C@H]2N1	i
Cc1cc(NCCc2c[nH]c(=O)[nH]c2=O)n2nccc2n1	i
CSc1cccc(NC(=O)NC[C@H]2C[C@@H]3CCN2C[C@@H]3CN2CCN(c3ccccc3)CC2)c1	i
FC(F)(F)CN1C2CCC1CN(c1nnc(Cl)c3ccccc13)C2	i
Cc1ncc2c(c1CNCC1(O)CNCCOC1)CCNC2 (centres undefined)	28µM*
CN1CCc2c([nH]c3ccccc23)C12CCNCC2	i
COc1cc2c(cc1-c1cccnc1)NC(=O)C21CCN(C(C)=O)CC1	i
O=C(Nc1ccc2n(c1=O)C[C@H]1C[C@@H]2CN(C(=O)c2ccccn2)C1)C1CCCCC1	i
COc1ccc(-c2cc([C@H]3CN4CC[C@H]3C[C@@H]4CNC(=O)c3ccc(N(C)C)cc3)n(C)n2)cc1	i
O=C1CO[C@H]2CN(C3CCOCC3)C[C@H]2N1Cc1ccccn1	i
COC(=O)N1CCC2(C1)N=C(c1cccnc1)C(=O)N2 (centres undefined)	i
O=C1CC2CCN(Cc3cccc(Br)n3)CC2CCN1 (centres undefined)	i
C#C[C@H]1CN2CC[C@H]1C[C@@H]2COC(=O)Nc1ccc(OC(F)(F)F)cc1	i
O=C1CO[C@H]2CN(Cc3ncc[nH]3)C[C@H]2N1Cc1cccnc1	25µM*
COc1cc2c(cc1CCc1ccccc1)N(C(=O)Cc1ccc3c(c1)OCO3)CC21CCN(C(C)=O)CC1	i
COc1ccccc1-c1cc([C@H]2CN3CC[C@H]2C[C@@H]3COC(=O)NC2CCCCC2)nc(C)n1	28µM*
Cc1ccc2c(n1)N(C)[C@H](CO)CCN(CC(C)C)C2	16µM*
SMILES	KDM5B inh
NCC(c1ccc(Cl)cc1)N1CCCC1 (centres undefined)	i
COc1cc2c(cc1Oc1ccccc1)NC(=O)C21CCN(c2nc(C)cnc2C)CC1	32µM*
CSCC(=O)Nc1ccc2n(c1=O)C[C@H]1C[C@@H]2CN(C(=O)CSCC(=O)O)C1	i
COc1cc2c(cc1Oc1ccccc1)NC(=O)C21CCN(C(=O)c2scnc2C)CC1	i
CCc1ccc(NC(=O)CN2C(=O)CN=C(c3ccc(OC)cc3)c3c2sc2c3CCC2)cc1	i
Cc1nc(-c2cccs2)cc([C@H]2CN3CC[C@H]2C[C@@H]3CNC(=O)c2ccccc2)n1	i
COc1ccc(NC(=O)OC[C@H]2C[C@@H]3CCN2C[C@@H]3c2cc(-c3ccc(N(C)C)cc3)nc(C)n2)cc1	i
COCCC(=O)N1C[C@@H]2C[C@H](C1)c1ccc(-c3cccc(C(F)(F)F)c3)c(=O)n1C2	40µM*
COc1cccc(N2CC3CCC(C2)N3CC(F)(F)F)n1	100µM*
O=C(Nc1ccccc1)N1C[C@@H]2C[C@H](C1)c1c(-c3cccs3)ccc(=O)n1C2	i
O=C(Cc1cccc(Cl)c1)N1[C@H]2CC[C@@H]1c1cnc(-c3ccccc3)nc1C2	i
O=C(C1CC1)N1[C@H]2CC[C@@H]1c1cnc(-c3ccc(F)cc3)nc1C2	i
Cc1nc(-c2ccc(C(F)(F)F)cc2)cc([C@H]2CN3CC[C@H]2C[C@@H]3CNC(=O)CCC(=O)O)n1	i
COc1cc2c(cc1CCc1ccccc1)N([S+](=O)([O-])c1ccc3c(c1)CCO3)CC21CCN(C(C)=O)CC1	28µM*
CSCC(=O)Nc1ccc(=O)n2c1[C@@H]1C[C@@H](CN(C(=O)c3ccc(F)cc3)C1)C2	i
O=C(O)C1=NOC2CN(CC3CCNC3)CC12 (centres undefined)	141µM*
Cc1cccc(C(=O)N2CCC(=O)CC2)c1	i
